The list is not random: actives were taken first. Their share in the collection is about 4.1%.
ssDAF-12 act – S. stercoralis DAF-12 activation, primary screen; HEK293 ssDAF-12/GRIP1 lit1-tk-luc reporter, luminescence; % of 3 µM dafachronic acid response; activation, % at 6.8 µM; 370,000 compounds, 1% hits; AID 652126;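 active means activation above the mean over all tested compounds plus 3 SD, cut at about 0.9% in these data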
hcDAF-12 act – activates DAF-12 receptor from parasite H. contortus; HEK293 hcDAF-12 lit1-tk-luc reporter, luminescence; 0% DMSO, 100% Δ7-dafachronic acid; activation, % at 6.8 µM; 370,000 compounds, 1.4% hits; AID 652067;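 active means activation above the mean of all tested compounds plus 3 SD, cut at about 5.5% in these data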
DAX1 inh-1 – DAX1 (NR0B1) inhibition, primary screen. HEK293T StAR-luciferase reporter, SF-1/DAX-1 repression relief. inhibition, % at 6.8 µM. 370,000 compounds, 1.1% hits. AID 652010;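 active means inhibition above the mean over all tested compounds plus 3 SD, cut at about 3.6% in these data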;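 further: higher inhibition means more luminescence from relief of DAX-1 repression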
hgDAF12 agonist – agonists of H. glycines DAF-12 nuclear receptor; HEK293 GAL4-hgDAF12 UAS-luciferase reporter, agonist luminescence; normalized to butyrate control; activation, % at 6.8 µM; 370,000 compounds, 1.8% hits;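 active means activation above a cutoff set at the mean of all screened compounds plus 3 SD, cut at about 10% in these data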
DAX1 inh-2 – inhibitors of human orphan nuclear receptor DAX1 (NR0B1); AID 504766; HEK293 Gal4-DAX1 luciferase reporter, luminescence; 340,000 compounds, 0.99% hits; inhibition, % at 6.75 µM; P51843;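 active means inhibition above the mean over all tested compounds plus 3 SD, cut at about 4.2% in these data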;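 further: inhibition shows as a rise in luminescence from relieved DAX1 repression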
DAX1 conf – NR0B1 (human) inhibition, confirmation | HEK293T StAR-promoter luciferase reporter, SF-1/DAX-1 repression | 2,400 compounds, 87% hits | inhibition, % at 6.8 µM | shares compounds with DAX1 inh-1;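 active means inhibition above the average of every tested compound plus 3 SD, cut at about 3.8% in these data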;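 further: active compounds raise luminescence by relieving repression of the StAR reporter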
Target sequence (P51843 whole entry, looked up): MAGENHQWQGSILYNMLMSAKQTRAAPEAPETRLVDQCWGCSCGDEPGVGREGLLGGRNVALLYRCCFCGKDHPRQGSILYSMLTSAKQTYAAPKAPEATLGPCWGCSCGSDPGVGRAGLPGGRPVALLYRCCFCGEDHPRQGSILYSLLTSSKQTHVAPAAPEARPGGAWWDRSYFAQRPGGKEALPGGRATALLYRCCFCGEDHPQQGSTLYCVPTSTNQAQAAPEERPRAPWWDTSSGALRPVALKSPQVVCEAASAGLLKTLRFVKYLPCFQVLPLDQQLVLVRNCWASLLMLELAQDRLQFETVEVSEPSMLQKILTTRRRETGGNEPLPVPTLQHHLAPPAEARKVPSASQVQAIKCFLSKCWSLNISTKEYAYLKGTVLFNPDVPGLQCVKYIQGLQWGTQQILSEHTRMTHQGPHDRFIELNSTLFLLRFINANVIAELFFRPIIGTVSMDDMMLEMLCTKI
SF1 mutant ctr – nonselective inhibitor or artifact in SF-1 mutant DAX1 counter-screen. shares compounds with DAX1 inh-1. HEK293 StAR-luciferase, SF-1 AF2 mutant, luminescence. inhibition, % at 6.8 µM. 2,400 compounds, 78% hits. AID 652136;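 active means inhibition above the mean of all tested compounds plus 3 SD, cut at about 3% in these data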
A number is an active result; . = inactive; / = not tested or not shown.

SMILES	ssDAF-12 act	hcDAF-12 act	DAX1 inh-1	hgDAF12 agonist	DAX1 inh-2	DAX1 conf	SF1 mutant ctr
CCOC(=O)CSC1=C(C#N)C(c2ccc(C)o2)CC(=O)N1 (stereo unspecified)	.	.	5.6	.	.	17.1	.
O=C(N/N=C/c1ccsc1)c1ccccn1	.	6.3	5.7	13	5.0	4.7	.
C[C@H]1C2CC(OC(=O)NCCCc3ccccc3)C(C2)[C@H]2CCCCN21 (stereo partly specified)	.	.	.	.	/	/	/
CCN1CCN(c2nc(-c3ccccc3)nc3ccccc23)CC1	.	.	.	.	.	/	/
Cc1cccc2c1-c1sc(C(=O)Nc3cccnc3)cc1CO2	.	.	.	.	.	/	/
Cc1cc(C)nc(SCc2csc(-c3ccccc3)n2)n1	.	.	5.2	11	.	12	6.3
Cc1ccn2cc(-c3ccc(NC(=O)c4ccco4)cc3)nc2c1	.	.	5.0	11	.	11	8.6
O=C(OCC(=O)N1CCCCC1)c1cc(=O)[nH]c2ccccc12	.	.	4.9	.	.	.	.
COc1ccc2oc(C(=O)N3CCc4ccccc43)c(C)c2c1	.	.	10.7	.	.	15.4	5.3
O=C(NCCc1ccccn1)c1ccc(OC2CCN(CCc3ccccc3)CC2)cc1	.	.	5.8	12.4	.	9.1	4.1
COc1ccc(NC(=O)NC(=O)c2ccccc2)cc1	.	.	.	.	.	/	/
Cc1ccccc1Cn1nnc(C(=O)Nc2ccc3c(c2)OCCO3)c1N	.	.	6.2	.	.	8.7	7.4
CCN1CCn2c3c(c4cc(C)ccc42)CCCC31 (stereo unspecified)	.	.	.	.	.	/	/
CCOC(=O)c1sc(NC(=O)CSc2nccn2C)nc1C	.	.	5.7	.	.	6.8	4.8
COc1cc(/C=C(\C#N)C(=O)Nc2ccccc2F)ccc1OCCN1CCOCC1	.	.	4.5	.	.	5.0	.
Cc1cccc(N2CCN(C(=O)c3[nH]c(C(F)(F)F)nc3-c3ccccc3)CC2)c1C	.	.	10	.	/	9.8	.
COc1ccc(/C=N/Nc2nccnc2Cl)cc1	.	.	5.9	12	.	14	8.7
CC(=O)NC1CCCCN(C(C)C)C1=O (stereo unspecified)	.	.	.	.	/	/	/
CC(C)(C)OC(=O)N1CCC(N[C@@H](Cc2ccccc2)C(=O)NCC(c2ccccc2)c2ccccc2)(C(=O)NC2CCCCC2)CC1	.	.	/	.	/	/	/
CCOC(=O)/C(=C\Nc1cccc(OCc2ccccc2)c1)NC(=O)c1ccccc1	.	.	.	.	/	/	/
COc1cc(C(=O)OCC(=O)N2CCOCC2)c([N+](=O)[O-])cc1OC	.	.	.	.	.	/	/
COc1ccc(Cc2c(-c3cccc(Br)c3)nc3ccc(Br)cn23)c(C)c1	.	.	5.1	.	/	.	3.5
COc1cc(Cl)ccc1OCc1cc(C(=O)N2C[C@@H]3CCC[C@H]2C3)no1	.	.	5.2	.	.	7.5	4.9
CCOc1ccc(NS(=O)(=O)c2ccc(C(=O)NCC3(N4CCCCC4)CCCCC3)cc2)cc1	.	.	4.5	.	.	11.4	3.5
COc1ccc(NC(=O)C2=Cc3ccccc3OC2)cc1	1.2	5.8	8.0	17.9	.	17.6	8.2
SMILES	ssDAF-12 act	hcDAF-12 act	DAX1 inh-1	hgDAF12 agonist	DAX1 inh-2	DAX1 conf	SF1 mutant ctr
O=C(CCCN1C(=O)S/C(=C/C=C/c2ccccc2)C1=O)Nc1ccc(C(=O)O)cc1	.	.	5.3	.	.	5.2	3.8
COc1ccc(Nc2nc3ccccc3s2)cc1	.	.	5.5	26.8	4.3	12.2	7.3
COc1ccc2c(c1)C(=NN)c1cc(OC)ccc1-2	.	.	.	.	.	/	/
Cc1cccc(-c2noc(CCC(=O)N3CCN(c4cc(C)ccc4C)CC3)n2)c1	.	.	6.3	.	.	6.0	3.9
CCCC1OC(c2cc3c(cc2Cl)OCO3)OCC1CC (stereo unspecified)	.	.	.	.	.	/	/
CCOC(=O)[C@@]12CCCC3=C1N(CCC3)C(=O)[C@H]2CC(=O)NCCC(C)C	.	.	.	.	/	/	/
CCn1c(/C=C/c2ccccc2[N+](=O)[O-])nc2ccccc2c1=O	.	.	.	.	.	/	/
Cc1c(C(=O)OCC(C)C)[nH]c2c1C(=O)CC(c1ccco1)C2 (stereo unspecified)	.	.	6.3	.	.	9.0	.
CC(=O)Nc1csc2ccccc12	.	.	.	.	.	/	/
COc1ccc(S[C@]2(C(=O)N3CCN(c4ncccn4)CC3)CC(=O)N(C(=O)c3ccccc3)[C@@H]2c2ccc(OC)cc2)cc1	.	.	.	.	/	/	/
COc1ccccc1Cc1c(-c2ccc(C)cc2)nc2c(C)cc(Br)cn12	.	.	5.3	.	/	.	.
Cc1ccc(N2Cc3ccccc3OC(C)C2=O)cc1 (stereo unspecified)	.	.	.	.	.	/	/
COCCNC(=O)C1(C)CCCN(CCS(=O)(=O)c2ccc(C)cc2)C1 (stereo unspecified)	.	.	.	.	/	/	/
COc1cc2ccccc2cc1C(=O)Nc1ccc(C)cn1	.	5.7	5.5	11.0	.	13.1	6.8
CCOC(=O)c1cc(S(=O)(=O)N(C)Cc2ccccc2)cn1C	.	.	.	.	.	/	/
COc1cc(NC(=O)CCCN2C(=O)NC(C)(C)C2=O)cc(OC)c1	.	.	4.8	.	.	.	.
C(=N\Nc1ccccn1)/c1ccc(N2CCOCC2)cc1	.	.	5.0	11	.	8.8	7.0
O=C(c1ccc(CS(=O)c2ccccc2Cl)o1)N1CCN(C2CCCCC2)CC1 (stereo unspecified)	.	.	6.9	.	.	5.8	.
CCOc1ccc(CCNC(=O)CN2C(=O)NC3(CCCC3)C2=O)cc1OCC	.	.	.	.	.	/	/
O=C(NCCN1CCOCC1)c1ccccc1N1C(=O)[C@@H]2Cc3c([nH]c4ccccc34)C(c3ccc(F)cc3)N2C1=O (stereo partly specified)	.	.	.	.	.	/	/
C[C@@H]1C(=O)N(c2ccccc2)[C@@H]1c1ccncc1	.	.	.	.	.	/	/
COc1ccc(CC(=O)O/N=C(\N)c2ccccn2)cc1OC	.	.	.	.	.	/	/
O=C(CN1CCN(c2nc(-c3ccccc3)cs2)CC1)Nc1ccc(Cl)cc1	.	.	.	.	/	/	/
Cc1cc(N/C=C/C(=O)c2ccc(Br)cc2)no1	.	.	.	.	.	/	/
Cc1ccc(C)c(OCc2cc(C(=O)N3CC[C@@H]4CCCC[C@H]4C3)no2)c1	.	6.5	5.5	.	.	.	3.3
C/C(=N\NC(=O)c1ccco1)c1ccc(NC(=O)C(F)(F)F)cc1	.	.	7.2	.	.	.	.
COc1ccc2oc(C(=O)NCCC(C)C)c(C)c2c1	.	.	6.1	.	.	14.1	6.2
